Rows were chosen to be rich in hits. Some 12% of all compounds tested hit in one or more screens of this group.
BAZ2B inh = BAZ2B (human) inhibition; Q9UIF8; AID 504333; Potency, µM (titrated, usually from 114 µM), most hits filed as inhibitors; AlphaScreen BAZ2B-H3K14Ac peptide displacement; actives 4.4% (n = 360,000); also: nearly all actives have a fitted effect of over 60% in size
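AlphaScreen luminescence quantifies BAZ2B engagement of H3K14Ac peptide; the protein and biotinylated peptide are both at 50 nM final, buffer PBS pH 7.4 with 0.01% Tween-20, all steps at room temperature.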
HP1b chromo inh = blocks HP1-beta chromodomain binding to methylated histone tails; AID 540317; P83916; actives 0.56% (n = 390,000); AlphaScreen HP1-beta / biotin-H3K9me3 peptide binding; Potency, µM (titrated, usually from 114 µM), usual class: inhibitors; also: nearly all actives have a fitted effect of over 70% in size
Target sequence (P83916 whole entry, looked up): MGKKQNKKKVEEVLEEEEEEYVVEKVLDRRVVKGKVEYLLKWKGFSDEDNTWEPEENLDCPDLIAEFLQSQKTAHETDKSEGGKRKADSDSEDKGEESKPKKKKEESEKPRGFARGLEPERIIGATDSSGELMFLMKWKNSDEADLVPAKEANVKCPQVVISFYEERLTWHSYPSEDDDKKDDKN
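AlphaScreen: HP1-beta (50 nM) preformed 30 min with biotin-H3(1-18)K9me3 peptide (50 nM) in PBS pH 7.4, 0.01% Tween-20. Compound added for 30 min at RT, then streptavidin donor/nickel chelate acceptor beads (10 ug/mL) for 30 min.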
G9a inh = inhibitors of human histone lysine methyltransferase G9a; G9a H3K9 monomethylation, AlphaScreen, 2 h; Potency, µM (top dose mostly 102 µM), usual class: inhibitors; actives 8.8% (n = 350,000); also: nearly all actives have a fitted effect of over 75% in size
Target sequence (Q96KQ7 913-1193 limits assumed): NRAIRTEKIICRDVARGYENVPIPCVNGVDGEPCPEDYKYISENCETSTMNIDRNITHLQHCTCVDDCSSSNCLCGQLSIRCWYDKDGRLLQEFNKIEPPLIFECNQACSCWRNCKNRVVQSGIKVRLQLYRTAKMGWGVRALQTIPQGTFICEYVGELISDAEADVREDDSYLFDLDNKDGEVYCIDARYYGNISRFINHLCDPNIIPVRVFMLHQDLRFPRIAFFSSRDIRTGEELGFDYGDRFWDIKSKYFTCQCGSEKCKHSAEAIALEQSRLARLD
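Step 1: enzyme (final 20 nM) with compound, 15 min RT. Step 2: substrate peptide 500 nM and SAM 20 uM, 2 h RT. Step 3: anti-H3K9me1 antibody and AlphaScreen beads, 10 min, then plate read.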
JMJD2A Tudor inh = inhibitors of human JMJD2A Tudor domain | AlphaScreen JMJD2A-Tudor / H3K4me3 peptide binding | O75164 | actives 4.4% (n = 390,000) | Potency, µM (top dose mostly 114 µM), hits mostly inhibitors; also: nearly all actives have a fitted effect of over 50% in size
Sfp inh = Sfp phosphopantetheinyl transferase inhibition | actives 3.5% (n = 310,000) | AID 1490 | Biochemical Sfp PPTase activity, qHTS | Potency, µM, hits mostly inhibitors | Q9F4F7;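 also: the enzyme is Sfp with the accession as filed and its product quenches rhodamine fluorescence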
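Sfp 15 nM + cpd, 15 min RT; start w/ rhodamine-CoA 5 uM, BHQ-2-YbbR 12.5 uM (final); 50 mM Hepes pH 7.6, 10 mM MgCl2, 0.01% NP-40, 0.01% BSA; read 525/598 nm at 0 and 30 min.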
A number is an active result; - = inactive; ? = inconclusive; . = no result given; [ ] = dose if it differs, or a comment. Calls follow the shape of the dose curve; as a rule, active = well fitted curve in the direction sought with a large enough effect; inconclusive = small, poorly fitted or top-dose-only effect, or another doubt; inactive = no such curve, though single readings can be large; an effect the other way counts as inactive or inconclusive.

SMILES	BAZ2B inh	HP1b chromo inh	G9a inh	JMJD2A Tudor inh	Sfp inh
O=C(O)c1ccc(/C=N/NC(=S)NC2CCCCC2)cc1	-	-	-	-	-
O=C1CN(C(=O)COc2ccccc2Cl)c2ccccc2N1	-	-	?	-	.
O=C(c1ccc2[nH]c(=O)c(=O)[nH]c2c1)N1CCN(Cc2ccccc2)CC1	-	-	?	-	-
O=C(CSc1nnnn1C1CCCCC1)N1c2ccccc2Sc2ccccc21	-	-	-[12.7 µM]	-	-
Nc1ccc(N2CCOCC2)c(S(=O)(=O)Nc2cc(Cl)ccc2Cl)c1	-	-	35µM	?	-
O=C(CCN1CCCC1)c1cccs1	-	-	25.1µM	-	-
Cc1nnc(NC(=O)c2ccc3c(c2)OCO3)s1	-	-	-	-	-
Cc1cc(C)c(C)c(OCCOCCN2CCN(C)CC2)c1	?	-	?	-	-
CO/N=C1\CCCc2c(C(=O)NN)sc(SC)c21	-	-	-	-	-
O=C(CNC(=O)c1ccc2c(c1)OCO2)N/N=C/c1cc(Br)ccc1O	-	-	79.4µM	?	-
C#CCOCCOCCOCCNc1nc(N2CCN(C(=O)Cn3cc(CC(C)O)nn3)CC2)nc(N2CCN(C(=O)[C@H](CCCCN)n3cc(CCCC)nn3)CC2)n1 (some centres undefined)	.	-	.	-	.
CCOc1cc(-c2n[nH]c(=S)n2Cc2ccccc2)ccc1OC(F)F	-	-	?	-	.
CN1CCC(=O)N([C@H](CO)c2ccccc2)CC1	-	-	45µM	-	-
CC1CCCN(CCSc2ccc(Cl)cc2)C1 (centres undefined)	-	?	11.2µM	?	-
O=C(/C=C/c1ccc(Cl)cc1)NC(=S)NN1CCCCC1c1cccnc1 (centres undefined)	?	.	22µM	.	-
CCOC(=O)NC1C=CS(=O)(=O)C1 (centres undefined)	-	-	50µM	-	-
CC(=O)c1ccc(NC(=O)CS(=O)(=O)c2cn(CC(=O)N3CCOCC3)c3ccccc23)cc1	-	-	?	-	-
O=c1c2ccccc2cnn1Cc1cccc(Br)c1	-	-	-	-	-
CNC(=S)NCc1ccc2[nH]c3c(c2c1)CCCC3	45µM	-	40µM	-	?
CCS(=O)(=O)Nc1cc(-c2cn3ccc(C)cc3n2)ccc1C	-	-	-	-	.
O=C(NC1CCCCCC1)C1c2ccccc2C(=O)N1Cc1cccnc1 (centres undefined)	-	-	-	-	-
COC(=O)c1cn(C(=O)c2ccc(OC)c(OC)c2)c2ccccc12	-	-	.	-	-
Nc1[nH]n(-c2ccccc2)c(=O)c1N=Nc1ccc2ncsc2c1	?	-	.	-[11.4 µM]	50µM
O=C(CCCN1C(=O)c2ccccc2C1=O)Nc1nncs1	-	-	-	-	-
O=C1N=c2ccccc2=C1c1sc(Nc2ccc(O)cc2)nc1O	56µM	-	79µM	?	56µM
SMILES	BAZ2B inh	HP1b chromo inh	G9a inh	JMJD2A Tudor inh	Sfp inh
CCOc1ccc(Cc2c(C)[nH]c3ccc(C(=O)O)cc3c2=S)cc1	-	-	12.6µM	25.1µM	56.2µM
NS(=O)(=O)c1ccc(NC(=O)c2c(F)cccc2Cl)cc1	-	-	-	-	-
NS(=O)(=O)c1ccc(NCC2COc3ccccc3O2)c([N+](=O)[O-])c1 (centres undefined)	-	-	50.1µM	-	-
O=C(O)c1cccc(S(=O)(=O)N2CCC(Cc3ccccc3)CC2)c1	-	-	-	-	-
CC(C)Oc1ccc(C(=O)NC2(C(F)(F)F)NC(=O)N(CCCc3ccccc3)C2=O)cc1 (centres undefined)	-	-	-	-	-
CC1(C)CC(=O)c2sc(NC(=O)c3ccccc3)nc2C1	-	.	.	.	-
O=C(O)CC(c1ccccc1)N1C(=O)c2cccc([N+](=O)[O-])c2C1=O (centres undefined)	-	-	-	-	-
Cc1ccc(N=Nc2ccc(N)cc2C)c(S(N)(=O)=O)c1	50µM	?	20µM	8.9µM	?
CCSc1nnc2n(-c3ccc(OC)cc3)c(=O)c3c4c(sc3n12)CCCC4	-	-	-	-	-
CCCCCc1ccc(-c2cn(CCc3c[nH]c4ccccc34)nn2)cc1	-	-	.	-	-
Cc1ccc(NC2=C(NCCO)C(=O)c3ccccc3C2=O)cc1	14.1µM	?	11.2µM	50.1µM	-
COC(=O)c1ccccc1NC(=O)N1CCN(c2ccc(OC)cc2)CC1	?	?	40µM	?	-
CC(C)=CCc1c2c(c3occ(-c4ccc(O)c(O)c4)c(=O)c3c1O)C=CC(C)(C)O2	.	?	.	22µM	-
Cc1ccc(-c2cnco2)cc1	-	-	-	-	-
N#CCN1CCN(CC(=O)c2ccc(Br)cc2)CC1	-	-	13µM	-	-
CCCc1cc(=O)[nH]c2nnc(SCC(=O)Nc3ccc(C(C)=O)cc3)n12	-	-	-[0.501 µM]	-	.
Cc1onc(-c2ccccc2)c1C(=O)NC(=S)NNC(=O)c1ccc(O)cc1O	22.4µM	-	?	79.4µM	-
c1ccc(N2CCN(Cc3ccsc3)CC2)nc1	79µM	?	14µM	3.2µM	-
O=C(CNC(=S)N(CCCN1CCOCC1)Cc1cccs1)NCc1ccccc1Cl	-	-	71µM	-	-
CC(C)(C)C(=O)/C=c1\s/c(=C\c2ccc(-c3ccc([N+](=O)[O-])cc3)o2)c(=O)n1CC(=O)NC(N)=O	?	-	45µM	-	?
CC(=O)Nc1ccc(NC(=O)CS(=O)(=O)c2cn(CC(=O)N3CCCC3)c3ccccc23)cc1	-	-	40µM	-	-
COc1cc(Br)c(CN2C(=O)NC3(CCCCCC3)C2=O)cc1OC	-	-	45µM	-	-
CC1(C)Cc2c(sc(NC(=O)C(=O)N3CCCC3)c2C#N)CO1	-	-	28µM	?	?
Cc1cccc(NC(=S)NC(=O)c2ccco2)n1	-	-	-	-	-
O=C(NC(=S)Nc1cccc2c(O)cccc12)c1ccco1	?	?	.	?	50.1µM
COC(=O)C(CC(=O)c1ccc(C)cc1)n1cccn1 (centres undefined)	-	-	-	-	-
ON(CCc1ccccn1)Cc1ccccc1	.	-	.	-	.
CCC(=O)c1ccc(OCC(=O)OCC(=O)N(C)CC(=O)Nc2ccc(F)cc2)cc1	-	-	-[0.501 µM]	-	.
CCOc1ccc(CN(C)CCc2ccccn2)cc1	56µM	25µM	18µM	18µM	?
Cc1ccsc1CN1CCC(C(=O)NCc2ccccc2Cl)CC1	-	?	10µM	7.9µM	?
